Source: PubChem
PTAP TSG101 blk: blocks PTAP/TSG101 interaction to inhibit HIV-1 budding; Q99816; Potency, µM (top dose mostly 115 µM), for inactives: at the top dose activity change, negative = inhibition, hits mostly inhibitors; 340,000 tested, under 10 active; Fluorescence polarization, FITC-PTAP peptide / Tsg101 binding; active = well fitted inhibition curve with a large enough effect in the main read-out, with a control signal flat, not every such curve was filed as active; inconclusive = small, poorly fitted or top-dose-only effect, or effect the other way, or a change in a side signal; inactive = no such curve, though single readings can be large or run the other way; note: % of control where 0% means no effect
Target sequence (Q99816 whole entry, looked up): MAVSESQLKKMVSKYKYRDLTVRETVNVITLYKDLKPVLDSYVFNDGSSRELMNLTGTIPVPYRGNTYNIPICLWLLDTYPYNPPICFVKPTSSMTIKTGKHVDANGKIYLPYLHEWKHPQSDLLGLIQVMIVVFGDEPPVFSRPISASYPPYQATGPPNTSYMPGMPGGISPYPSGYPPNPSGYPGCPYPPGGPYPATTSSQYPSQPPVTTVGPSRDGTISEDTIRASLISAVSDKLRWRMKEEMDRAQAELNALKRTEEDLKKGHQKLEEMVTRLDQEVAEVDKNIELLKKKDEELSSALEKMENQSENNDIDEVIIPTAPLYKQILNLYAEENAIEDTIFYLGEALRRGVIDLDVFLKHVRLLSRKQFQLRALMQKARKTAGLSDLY
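Steps: Tsg101 binding domain dispensed (10 uM final), compounds pinned in DMSO, FITC-labeled PTAP-motif peptide added (50 nM final); after 20 min binding at room temperature, polarization measured.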
SW480 rerep: induces DNA re-replication in SW480 colon adenocarcinoma cells. SW480 DNA re-replication, Hoechst DNA content imaging, 48 h. Potency, µM (series often up to 46.1 µM), for the others: top-dose re-replication activation, hits mostly activators. actives 1.8% (n = 340,000). AID 624297; note: % of control where 0% means no effect; nearly all actives have a fitted effect of over 55% in size
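DNA re-replication was detected as more nuclei of elevated Hoechst intensity after 48 hr exposure to compound (23 nL pinned per well of 250 cells).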
MCF10A rerep: DNA re-replication induction in MCF 10a cells. MCF 10A DNA re-replication, Hoechst nuclear intensity, 48 h. Potency, µM (top dose mostly 46.1 µM), without a hit: at the highest dose activity, positive = re-replication, actives largely listed as activators. actives 2.9% (n = 350,000). AID 624296; note: % of control where 0% means no effect; nearly all actives have a fitted effect of over 50% in size
KB-3-1 cytotox: KB-3-1 parental cell cytotoxicity | KB-3-1 viability, CellTiter-Glo ATP luminescence, 72 h | Potency, µM (top dose mostly 46.1 µM), most hits filed as cytotoxic | actives 1.4% (n = 400,000); note: % is set by controls: 0 for no effect and ±100 for the full control effect; nearly all actives have a fitted effect of over 60% in size
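Parental KB-3-1 adenocarcinoma cells in phenol-red-free DMEM with 10% FBS were pin-treated with compounds at several concentrations, incubated 72 h at 37 °C, and viability read by CellTiter-Glo luminescence; concentration-effect curves were fitted after normalization.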
PINK1 modulator: PINK1 expression modulation; PINK1 immunofluorescence, high-content cytometry, 24 h; actives 0.2% (n = 410,000); Potency, µM (titrated, usually from 76.6 µM), inactives show top-dose activation (PINK1 increase), usual class: activators; active = well fitted activation curve with a large enough effect; inconclusive = small, poorly fitted or top-dose-only effect; cell line not stated here; note: % of control where 0% means no effect; nearly all actives have a fitted effect of over 65% in size
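A stable cell line was treated with compounds at 5 concentrations for 24 hours, with CCCP as control. PINK1 levels and mitochondrial localization were measured by immunofluorescence with mitochondrial, cell and nuclear markers after fixation, read by laser-scanning cytometry.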
KB-V1 MDR tox: KB-V1 MDR subline cytotoxicity | KB-V1 MDR cells viability, CellTiter-Glo, 72 h | Potency, µM (highest dose often 46.1 µM), most hits filed as cytotoxic | actives 3.4% (n = 400,000) | AID 1347076; note: % is set by controls: 0 for no effect and ±100 for the full control effect; nearly all actives have a fitted effect of over 60% in size
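Luminescent ATP read-out (CellTiter-Glo, 10 min) measures survival of drug-selected KB-V1 MDR cells after 72 h, 37 degrees C compound exposure. Medium: phenol-red-free DMEM, 10% FBS. Values from fitted concentration-response curves.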
* marks the source's active call; other numbers are inactive results; i = inactive; ? = inconclusive; . = no result shown; [ ] = another dose, or the depositor's remark. Rows were chosen to be rich in hits. Some 6.8% of all compounds tested hit in one or more screens of this group. Unless noted, calls come from the whole dose curve; as a rule, active = well fitted curve in the direction sought with a large enough effect; inconclusive = small, poorly fitted or top-dose-only effect, or another doubt; inactive = no such curve, though single readings can be large; an effect the other way counts as inactive or inconclusive. Potency is the fitted concentration of half-maximal effect.

SMILES	PTAP TSG101 blk	SW480 rerep	MCF10A rerep	KB-3-1 cytotox	PINK1 modulator	KB-V1 MDR tox
CCOC(=O)c1sc(NC(=O)c2cc(-c3ccccc3C)nc3ccccc23)c(C#N)c1C	-5%	3%	2.6µM*	8.2µM*	?	?
O=c1c2cnn(-c3ccc(Cl)cc3)c2ncn1Cc1cccc(C(F)(F)F)c1	.	.	.	i	-2%	i
Cc1ccc(CNC(=O)C(C)n2nc(C)c3sc4ccccc4c3c2=O)cc1 (stereo not given)	.	.	.	i	0%	i
COC(=O)c1c(OCc2cccnc2)cc(=O)n2c1CCN(C(=O)c1c3c(nn1C)CCCC3)CC2	.	.	.	.	0%	.
O=C(CSc1nnc(NC2CCCCC2)s1)Nc1ccc2c(c1)C(=O)c1ccccc1C2=O	-9%	-101%	4%	i	0%	i
CCOC(=O)c1c(C)nc2c(c1-c1cc(OC)ccc1OC)C(=O)c1ccccc1-2	1%	-18%	1%	i	.	i
COc1cc(NC(=O)c2cnc(NCc3ccccc3)nc2C)cc(OC)c1OC	-5%	17%	11%	?	13%	10µM*
O=C(CSc1nc2ccsc2c(=O)n1Cc1ccc(F)cc1)NCc1ccc(Cl)cc1	.	.	.	i	-5%	i
CCCNC(=O)CSc1nc(-c2cccs2)cc(C(F)(F)F)n1	-5%	-5%	2%	i	-3%	?
CCCC1=Nc2cc(C(=O)NCc3ccccc3)ccc2Sc2ccccc21	.	.	.	.	1%	.
Cc1c(Cl)cccc1NC(=S)N(CCN(C)C)C(C)c1ccccn1 (stereo not given)	0%	5%	0%	i	2%	i
CCCCOc1cccc(NC(=O)CSc2nnc(C)s2)c1	.	.	.	i	5%	i
Cc1ccc2c(Cl)c(C(=O)N/N=C/c3cccn3C)sc2c1	3%	2%	21µM*	i	14%	i
CCN1CCN(c2ccc(S(=O)(=O)N3CCCCC3)cc2NC(=O)COc2ccc(Cl)c(C)c2)CC1	0%	16µM*	1%	i	13%	i
COc1ccc(NC2=C(NCCO)C(=O)c3ccccc3C2=O)cc1	-11%	18µM*	?	?	6%	21µM*
CCC1=Nc2cc(C(=O)NCC3CCCO3)ccc2Sc2ccc(Br)cc21 (stereo not given)	-3%	10µM*	?	6.5µM*	-1%	6.5µM*
O=C(Cc1ccccc1)N(Cc1cccnc1)c1nc2ccc(F)cc2s1	.	.	.	.	14%	.
CCOc1ccccc1Nc1ccc2cc(S(=O)(=O)N3CCCCC3)ccc2n1	.	.	.	?	6%	?
COc1ccccc1Cn1c(=O)c2ccccc2n2c(Sc3ncnc4sccc34)nnc12	-1%	21µM*	18µM*	?	-6%	?
Cc1ccc(OCCn2nnc3sc4c(c3c2=O)CCC(C)C4)cc1 (stereo not given)	.	.	.	i	5%	i
COc1ccc2nc(SCC(=O)N3CCCCCC3)c(C#N)cc2c1	-6%	3%	?	i	2%	?
O=C(Nc1cccc(-c2csc(-c3ccccc3)n2)c1)c1cccs1	-5%	-1%	13%	i	.	15µM*
O=c1cc(-c2ccccc2Cl)oc2ccc([N+](=O)[O-])c(O)c12	-5%	19%	0.37µM*	i	-1%	i
Cc1ccc(C)c(NC(=O)/C(C#N)=C/c2cn(CC(=O)NCc3ccco3)c3ccccc23)c1	0%	?	?	i	?	i
O=c1cc(O)c2c(=O)n(-c3ccccc3)c3c(c2o1)CCCCC3	-1%	-12%	?	i	1%	16µM*
SMILES	PTAP TSG101 blk	SW480 rerep	MCF10A rerep	KB-3-1 cytotox	PINK1 modulator	KB-V1 MDR tox
Cc1nn(-c2nnc(NCc3ccccc3)nn2)c(C)c1Br	-2%	111%	15%	8.2µM*	9%	21µM*
CCOc1cc(/C=C2/C(=O)ON=C2C)ccc1OCc1ccc(F)cc1	?	18µM*	?	i	-1%[38.3 µM]	i
COc1ccc(-c2cc3c(=O)n(CC(=O)NCCCN4CCC(Cc5ccccc5)CC4)ncn3n2)cc1	1%	5.8µM*	-14%	21µM*	1%	i
CCOC(=O)c1[nH]c2ccccc2c1NC(=O)c1cc(OC)cc(OC)c1	.	.	.	i	0%	8.2µM*
CN(CC(=O)Nc1ccc(Cl)cc1F)S(=O)(=O)c1ccc2c(c1)n(C)c(=O)c(=O)n2C	.	.	.	i	0%	i
COc1cccc(NC(=O)C(C)n2c(=O)cc(C(F)(F)F)c3c(C)nn(C)c32)c1 (stereo not given)	.	.	.	i	4%	i
O=S(=O)(Nc1ccccn1)c1ccc(C(F)(F)F)cc1Cl	-1%	21µM*	?	i	0%	i
COc1ccc(N2CCN(c3oc(/C=C/c4ccccc4OC)nc3C#N)CC2)cc1	.	.	.	.	2%	.
O=c1[nH]cnc2c1ncn2[C@H]1C[C@H](O)[C@@H](CO)O1	.	.	.	i	2%	?
Cc1cc(C)cc(Nc2cc(C(=O)NC3CCC(C)CC3)c3ccccc3n2)c1 (stereo not given)	.	.	.	i	1%	i
CC12CC(c3ccccc3O1)N(C(=O)c1ccco1)C(=S)N2c1ccc(F)cc1 (stereo not given)	2%	12%	12µM*	i	1%	i
O=C(O)c1ccc(S(=O)(=O)NCC2CCCCC2)cc1	-1%	-2%	-4%	i	-1%	i
CC(=O)c1ccc(N2CCC(c3cc(-c4ccc(Cl)cc4Cl)n[nH]3)CC2)c([N+](=O)[O-])c1	-1%	?	?	?	7%[38.3 µM]	15µM*
O=C(NC12CC3CC(CC(C3)C1)C2)c1ccccc1O	-1%	2%	8.2µM*	i	24%	i
COc1cc2c(c(OC)c1OC)-c1ccc(N(C)CC(OC)OC)c(=O)cc1[C@@H](NC(C)=O)CC2	-4%	1.5µM*	0.58µM*	0.52µM*	12%	?
C(=C\c1ccccn1)/c1ccccc1	.	.	.	?	.	i
CCOc1cc(/C=C2/C(=O)ON=C2C)ccc1OCc1ccccc1	-3%	?	?	i	0%	i
